Data on 30 compounds can be found in PubChem BioAssay (Tox21).

The source made the active and inactive calls. Unless noted, the call rests on the fitted dose curve; in most records, active means well fitted curve in the direction sought with a large enough effect in the repeat runs; inconclusive means weak or mixed curves; inactive means no such curve, though single readings can be large; an effect the other way counts as inactive or inconclusive.

Test [1] can be described thus: qHTS assay to identify small molecule antagonists of the thyroid receptor (TR) signaling pathway - cell viability counter screen (AID 743064). Further: nearly all actives have a fitted effect of over 50% in size. Further: potency means the concentration at half of the fitted maximal effect. A digest of the protocol: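 In-well cytotoxicity read by CellTiter-Fluor (30 min, 37 C) following 23.5 h exposure of GH3 cells bearing a TRE-luciferase sensor. Compounds were added alongside 1 nM (final) T3 to drive TR transactivation.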
(qHTS replaces the single test concentration by a dilution series.)

The target of test [2] is Estrogen receptor (Homo sapiens) (UniProt P03372). The test is described as follows: qHTS assay to identify small molecule antagonists of the estrogen receptor alpha (ER-alpha) signaling pathway (AID 743069; active means well fitted curve in the direction sought with a large enough effect in the signal ratio in the repeat runs, not every such curve was filed as active; inconclusive means weak or mixed curves, or effect the other way; inactive means no such curve, though single readings can be large or run the other way; the % refers to the signal ratio; further: potency means the concentration at half of the fitted maximal effect). A digest of the protocol: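 ER-alpha-UAS-bla GripTite HEK293 line; 2% charcoal-stripped FBS overnight; plated, 4 hr 37C/5% CO2; cpd in DMSO + 17beta-estradiol, 18 hr 37C; LiveBLAzer B/G FRET substrate 2 hr RT; fluorescence intensity.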

Test [3] in a line: qHTS assay to identify small molecule antagonists of the estrogen receptor alpha (ER-alpha) signaling pathway - cell viability counter screen (AID 743074; calls by dose curve;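 further: HEK293 cells carrying ER-alpha-UAS-bla reporter stimulated with 17beta-estradiol; nearly all actives have a fitted effect of over 45% in size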).
In test [4] the target is Estrogen receptor (Homo sapiens) (UniProt P03372). In words: qHTS assay to identify small molecule agonists of the estrogen receptor alpha (ER-alpha) signaling pathway (AID 743075; calls by dose curve;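 further: HEK293 GripTite cells with ER-alpha and UAS-driven beta-lactamase reporter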; further: potency means the concentration at half of the fitted maximal effect).
The nature of test [5]: qHTS assay to identify small molecule antagonists of the estrogen receptor alpha (ER-alpha) signaling pathway using the BG1 cell line - cell viability counter screen (AID 743081).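 Further: compound given together with 17beta-estradiol as the ER stimulus; series mostly up to about 70 µM; nearly all actives have a fitted effect of over 45% in size.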
In another test the target is Aromatase (Homo sapiens) (UniProt P11511). In words: qHTS assay to identify aromatase inhibitors (AID 743083). Further: nearly all actives have a fitted effect of over 55% in size. Further: potency means the concentration at half of the fitted maximal effect.
The nature of test [6]: qHTS assay to identify small molecule antagonists of the thyroid receptor (TR) signaling pathway (AID 743065). Further: nearly all actives have a fitted effect of over 55% in size. Further: potency means the concentration at half of the fitted maximal effect. The essentials: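 Antagonism measured as loss of luciferase signal in GH3 cells stably carrying a TRE-luciferase reporter, co-treated with compound and T3 (1 nM final) for 23.5 h at 37 C. Viability was read in the same well by CellTiter-Fluor.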
For test [7], the system named is thyroid hormone receptor (rat, GH3 cells). The test is described as follows: qHTS assay to identify small molecule agonists of the thyroid receptor (TR) signaling pathway (AID 743066; calls by dose curve).
A short description of test [8]: qHTS assay to identify small molecule antagonists of the estrogen receptor alpha (ER-alpha) signaling pathway using the BG1 cell line (AID 743080; calls by dose curve; further: series mostly up to about 70 µM; nearly all actives have a fitted effect of over 25% in size). A digest of the protocol: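 Antagonist mode: compounds in DMSO were pinned onto BG1-Luc-4E2 cells alongside 17beta-estradiol agonist, incubated 21.5 h, and ERE-driven luciferase measured with ONE-Glo. Cytotoxicity was multiplexed using CellTiter-Fluor fluorescence.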

Test [9] concerns the target Estrogen receptor (Homo sapiens) (UniProt P03372). The test is described as follows: qHTS assay to identify small molecule agonists of the estrogen receptor alpha (ER-alpha) signaling pathway using the BG1 cell line (AID 743079). Further: nearly all actives have a fitted effect of over 20% in size. Further: potency means the concentration at half of the fitted maximal effect.

Sequence of Aromatase (Homo sapiens) (P11511 whole entry, looked up): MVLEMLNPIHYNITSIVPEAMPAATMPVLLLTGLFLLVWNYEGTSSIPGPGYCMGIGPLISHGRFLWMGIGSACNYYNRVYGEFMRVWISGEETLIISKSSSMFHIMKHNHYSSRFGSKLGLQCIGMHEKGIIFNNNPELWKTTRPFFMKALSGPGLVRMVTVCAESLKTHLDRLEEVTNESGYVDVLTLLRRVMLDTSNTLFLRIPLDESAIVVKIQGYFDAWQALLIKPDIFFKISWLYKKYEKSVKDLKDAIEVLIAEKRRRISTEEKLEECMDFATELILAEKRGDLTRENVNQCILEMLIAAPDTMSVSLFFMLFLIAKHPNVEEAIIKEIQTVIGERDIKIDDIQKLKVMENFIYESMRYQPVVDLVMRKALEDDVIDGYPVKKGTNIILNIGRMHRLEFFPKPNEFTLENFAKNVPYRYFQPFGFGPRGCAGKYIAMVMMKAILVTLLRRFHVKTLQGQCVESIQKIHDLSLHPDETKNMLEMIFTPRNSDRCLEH
Sequence of Estrogen receptor (Homo sapiens) (P03372 whole entry, looked up): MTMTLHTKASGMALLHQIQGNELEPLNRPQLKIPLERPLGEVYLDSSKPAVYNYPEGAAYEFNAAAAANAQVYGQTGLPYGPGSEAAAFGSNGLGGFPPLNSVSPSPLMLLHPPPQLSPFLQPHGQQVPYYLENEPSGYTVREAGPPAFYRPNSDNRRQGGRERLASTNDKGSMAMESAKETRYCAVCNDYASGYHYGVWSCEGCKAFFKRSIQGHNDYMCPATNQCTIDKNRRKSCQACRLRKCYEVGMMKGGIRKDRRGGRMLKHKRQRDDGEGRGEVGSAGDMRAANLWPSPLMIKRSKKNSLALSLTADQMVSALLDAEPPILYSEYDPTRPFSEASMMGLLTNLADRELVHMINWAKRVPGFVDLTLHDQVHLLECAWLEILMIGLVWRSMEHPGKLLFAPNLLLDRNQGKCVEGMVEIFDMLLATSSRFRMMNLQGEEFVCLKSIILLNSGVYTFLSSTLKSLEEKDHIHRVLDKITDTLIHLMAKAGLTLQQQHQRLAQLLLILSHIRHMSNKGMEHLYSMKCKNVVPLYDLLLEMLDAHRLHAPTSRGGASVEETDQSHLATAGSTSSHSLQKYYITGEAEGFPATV

Regarding `Cc1cccc(OCCOc2cccc(C)c2)c1`, the Potency entry (in test [1]; in test [2]; in test [4]; in test [5]; in the test with Aromatase (Homo sapiens)) was “inactive” each time. In test [3], the outcome was inactive.
Take `CC(C)(C)c1cc(O)c(C(C)(C)C)cc1O`: the results for the Potency (in test [1]; in test [2]; with Aromatase (Homo sapiens)) were 48.6 µM (active), 43.6 µM [inconclusive] (active) and 21.7 µM (active), respectively. In addition, the compound was called inactive in [3]. Further, the Potency entry in test [4] and in [5] was “inactive” each time.
In the case of `CC(C)CCCC(C)CCO` (centres undefined), the Potency entry in test [6], in [7], in test [2], in [4], in test [8] and in [5] was “inactive” each time. For the same compound, the Potency result with Aromatase (Homo sapiens) was “inactive”. Further, the compound was classed as inactive in [3].
As to `CC1=CCC(C(C)C)C=C1` (centres undefined), the Potency entry in [1], in test [2], in [4], in test [9], in test [8] and in test [5] was “inactive” in each case. Also, the Potency result in the test with Aromatase (Homo sapiens) is “inactive”. For the same compound, the result in [3] was inactive.
With `O=C(O)Cc1cc(I)c(Oc2ccc(O)c(I)c2)c(I)c1`, the Potency result (in test [1]; in test [5]; with Aromatase (Homo sapiens)) was “inactive” throughout. Further, in test [3], the compound was called inactive.
With `CN(C)CC/C=C1\c2ccccc2COc2ccccc21`, the Potency in test [1] was 13.3 µM (active). For the same compound, the compound was called inactive in [3]. In addition, the Potency result (in [5]; with Aromatase (Homo sapiens)) was “inactive” throughout.
Consider `Cc1c(Cn2ccnc2)c2ccccc2n1CCC(=O)O`, for which the Potency entry (in test [1]; in test [7]; in [5]; with Aromatase (Homo sapiens)) was “inactive” throughout.
In the case of `S=C(S)NCCNC(=S)S`, the Potency entry (in test [1]; in test [7]; in test [5]; with Aromatase (Homo sapiens)) was “inactive” each time.
Turning to `O=c1[nH]cnc2ccccc12`, the Potency entry in test [6], in [7], in [2], in test [4], in [9] and in [8] was “inactive” in each case. For the same compound, the Potency result (in test [5]; with Aromatase (Homo sapiens)) was “inactive” each time. Moreover, the result in test [3] was inactive.
For `O=[N+]([O-])c1cccc(Cl)c1Cl`, the Potency result in [1], in test [2], in test [4], in test [9], in [8] and in [5] was “inactive” each time. Also, the Potency result in the test with Aromatase (Homo sapiens) was “inactive”. The result in test [3] was inactive.
On to `c1ccc(OCc2ccc(CCCN3CCOCC3)cc2)cc1`, for which, in test [6], the Potency was 21.1 µM (active). In addition, the Potency result (in [7]; in test [2]; in [4]; in test [9]; in [5]; in the test with Aromatase (Homo sapiens)) was “inactive” throughout. Moreover, in test [3], the compound was called inactive.
For `C=CCCCCCC`, the Potency result in [6], in [7], in test [2], in test [4], in test [9] and in [8] was “inactive” each time. The Potency entry (in test [5]; in the test with Aromatase (Homo sapiens)) was “inactive” in each case. Moreover, the outcome in test [3] was inactive.
In the case of `C#CCOC(=O)[C@@H](C)Oc1ccc(Oc2ncc(Cl)cc2F)cc1`, the Potency result (in test [1]; in test [4]; in test [9]; in test [8]; in test [5]; in the test with Aromatase (Homo sapiens)) was “inactive” each time. In addition, the call in test [3] was inactive.
Regarding `CN1CCN(C2=Nc3ccccc3Sc3ccc(Cl)cc32)CC1`, in test [1], the Potency is 13.3 µM (active). For the same compound, the compound was called inactive in test [3]. For the same compound, the Potency entry (in test [5]; with Aromatase (Homo sapiens)) was “inactive” each time.
Regarding `CC[C@@H]1C[C@H](N(Cc2cc(C(F)(F)F)cc(C(F)(F)F)c2)C(C)=O)c2cc(C(F)(F)F)ccc2N1C(=O)OC(C)C`, the Potency entry in [6], in test [7], in test [2], in test [4], in [9] and in [8] was “inactive” in each case. Also, the call in test [3] was inactive.
In the case of `COCCCCCCCCOCCC[Si](C)(O[Si](C)(C)C)O[Si](C)(C)C`, the Potency entry in test [1] and in test [7] was “inactive” each time. Moreover, the Potency in the test with Aromatase (Homo sapiens) was 19.3 µM (active).
Regarding `CCCC(C)C`, the Potency result in test [1], in test [2], in [4], in test [9], in test [8] and in test [5] was “inactive” in each case. Further, the Potency result in the test with Aromatase (Homo sapiens) is “inactive”. Also, the result in test [3] was inactive.
With `CC(C)(C)c1cc(CCC(=O)OCC(COC(=O)CCc2cc(C(C)(C)C)c(O)c(C(C)(C)C)c2)(COC(=O)CCc2cc(C(C)(C)C)c(O)c(C(C)(C)C)c2)COC(=O)CCc2cc(C(C)(C)C)c(O)c(C(C)(C)C)c2)cc(C(C)(C)C)c1O`, the Potency result (in test [6]; in test [7]; in [2]; in test [8]; in test [5]; with Aromatase (Homo sapiens)) was “inactive” each time. For the same compound, in test [3], the compound was classed as inactive. For the same compound, the Potency is 0.0074 µM [inconclusive] (active) in test [4] and 4.11 µM (active) in [9].
For the compound `CC(=O)/C(C)=C/C1C(C)=CCCC1(C)C` (centres undefined), the Potency result in [1], in test [2], in test [4], in test [9], in [8] and in [5] was “inactive” throughout. In addition, the Potency result with Aromatase (Homo sapiens) was “inactive”. The outcome in [3] was inactive.
Regarding `CCCCCc1ccc(N)cc1`, the Potency result in [1], in [7], in test [4], in test [9] and in test [5] was “inactive” in each case.
With `CC(=O)c1ccc2c(c1)[C@H](NC(=O)c1ccc(F)cc1)[C@@H](O)C(C)(C)O2`, the Potency entry (in [6]; in test [7]; in test [5]; in the test with Aromatase (Homo sapiens)) was “inactive” each time. In addition, the call in test [3] was inactive.
As to `CC1(C)CCC(C)(C)c2cc(NC(=O)c3ccc(C(=O)O)cc3)ccc21`, the Potency result in test [7] and in test [5] was “inactive” each time. Also, the result in test [3] was inactive.
Regarding `CCN(CC)CCOc1ccc2c(c1)C(=O)c1cc(OCCN(CC)CC)ccc1-2`, the Potency entry (in test [7]; with Aromatase (Homo sapiens)) was “inactive” throughout. For the same compound, the compound was called inactive in test [3].
On to `CCN1CCC[C@H]1CNC(=O)c1c(OC)ccc(Br)c1OC`, for which the Potency result (in [2]; in [4]; in [9]; in test [8]; in test [5]; in the test with Aromatase (Homo sapiens)) was “inactive” in each case. Also, the compound was classed as inactive in test [3].
As for `CC1CCc2cc(F)cc3c(=O)c(C(=O)O)cn1c23` (centres undefined), the Potency entry in test [6], in test [7] and in [5] was “inactive” throughout. The compound was called inactive in test [3].
In the case of `Cc1ccc2c(ccc3ccccc32)c1`, the result in test [3] was inactive. Also, the Potency entry (in test [4]; in test [5]; with Aromatase (Homo sapiens)) was “inactive” throughout.
As for `CCCCCCCCCC(=O)OCC`, the Potency entry in test [6], in [7], in [2], in test [4], in test [8] and in test [5] was “inactive” throughout. In addition, the Potency result with Aromatase (Homo sapiens) is “inactive”.
`CC(Cc1cccc(C(F)(F)F)c1)NCCOC(=O)c1ccccc1` (centres undefined): the compound was classed as inactive in test [3]. In addition, in test [5], the Potency entry was “inactive”. For the same compound, the Potency with Aromatase (Homo sapiens) is 29.8 µM (active).
Regarding `COC(Cc1ccccc1)OC`, the Potency entry (in test [7]; in [4]; in test [8]; in test [5]; with Aromatase (Homo sapiens)) was “inactive” in each case. In [3], the compound was classed as inactive.
With `COc1cc(C(C)(C)C)c(O)c(C(C)(C)C)c1`, the Potency result in test [7] and in test [5] was “inactive” in each case. Also, in test [3], the result was inactive.
